Assay results reported in ChEMBL document CHEMBL3988442, “University of Dundee, Small-Polar-MMV Screening Library” (2021).
For some of these results: Measured potencies and affinities stand elsewhere.

How the values were obtained:
Design in all cases: scale not given: direction of the effect not stated beside the values
[1] = target: Protein translocase subunit SecA (Escherichia coli (strain K12)) (UniProt P10408); assay: Assay to Identify E. coli SecA ATPase Inhibitors; type: functional; details: 30 µM
Sequence of Protein translocase subunit SecA (Escherichia coli (strain K12)) (P10408 whole entry): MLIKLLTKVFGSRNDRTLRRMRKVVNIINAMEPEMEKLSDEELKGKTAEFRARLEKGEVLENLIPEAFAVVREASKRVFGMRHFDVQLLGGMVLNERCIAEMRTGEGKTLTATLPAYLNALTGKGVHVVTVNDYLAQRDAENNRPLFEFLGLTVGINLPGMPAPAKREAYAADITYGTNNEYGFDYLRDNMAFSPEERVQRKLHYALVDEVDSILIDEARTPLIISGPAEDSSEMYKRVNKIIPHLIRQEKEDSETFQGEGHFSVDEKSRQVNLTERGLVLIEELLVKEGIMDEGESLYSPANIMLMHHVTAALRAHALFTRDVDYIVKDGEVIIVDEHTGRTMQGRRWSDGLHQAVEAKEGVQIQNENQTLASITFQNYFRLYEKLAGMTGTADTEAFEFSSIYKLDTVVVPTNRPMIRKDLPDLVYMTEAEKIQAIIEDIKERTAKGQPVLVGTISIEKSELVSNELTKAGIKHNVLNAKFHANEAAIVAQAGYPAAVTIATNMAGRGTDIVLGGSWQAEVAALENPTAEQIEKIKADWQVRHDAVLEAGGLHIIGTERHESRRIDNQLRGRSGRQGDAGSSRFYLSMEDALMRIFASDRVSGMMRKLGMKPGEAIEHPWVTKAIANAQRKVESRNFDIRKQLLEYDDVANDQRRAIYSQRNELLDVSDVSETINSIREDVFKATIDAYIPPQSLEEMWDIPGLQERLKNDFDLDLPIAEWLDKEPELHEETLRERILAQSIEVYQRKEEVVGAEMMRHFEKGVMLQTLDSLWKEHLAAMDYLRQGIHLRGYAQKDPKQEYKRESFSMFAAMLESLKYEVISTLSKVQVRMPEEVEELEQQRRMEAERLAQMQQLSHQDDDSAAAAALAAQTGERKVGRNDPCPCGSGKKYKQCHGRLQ

[2] = target: T1, Ubiquitin-activating enzyme e1, putative (Leishmania donovani (strain BPK282A1)) (UniProt E9BSI1); assay: Leishmania donovani Ubiquitin Activating Enzyme (LdE1); type: functional; details: 30 µM
T1 sequence (whole entry): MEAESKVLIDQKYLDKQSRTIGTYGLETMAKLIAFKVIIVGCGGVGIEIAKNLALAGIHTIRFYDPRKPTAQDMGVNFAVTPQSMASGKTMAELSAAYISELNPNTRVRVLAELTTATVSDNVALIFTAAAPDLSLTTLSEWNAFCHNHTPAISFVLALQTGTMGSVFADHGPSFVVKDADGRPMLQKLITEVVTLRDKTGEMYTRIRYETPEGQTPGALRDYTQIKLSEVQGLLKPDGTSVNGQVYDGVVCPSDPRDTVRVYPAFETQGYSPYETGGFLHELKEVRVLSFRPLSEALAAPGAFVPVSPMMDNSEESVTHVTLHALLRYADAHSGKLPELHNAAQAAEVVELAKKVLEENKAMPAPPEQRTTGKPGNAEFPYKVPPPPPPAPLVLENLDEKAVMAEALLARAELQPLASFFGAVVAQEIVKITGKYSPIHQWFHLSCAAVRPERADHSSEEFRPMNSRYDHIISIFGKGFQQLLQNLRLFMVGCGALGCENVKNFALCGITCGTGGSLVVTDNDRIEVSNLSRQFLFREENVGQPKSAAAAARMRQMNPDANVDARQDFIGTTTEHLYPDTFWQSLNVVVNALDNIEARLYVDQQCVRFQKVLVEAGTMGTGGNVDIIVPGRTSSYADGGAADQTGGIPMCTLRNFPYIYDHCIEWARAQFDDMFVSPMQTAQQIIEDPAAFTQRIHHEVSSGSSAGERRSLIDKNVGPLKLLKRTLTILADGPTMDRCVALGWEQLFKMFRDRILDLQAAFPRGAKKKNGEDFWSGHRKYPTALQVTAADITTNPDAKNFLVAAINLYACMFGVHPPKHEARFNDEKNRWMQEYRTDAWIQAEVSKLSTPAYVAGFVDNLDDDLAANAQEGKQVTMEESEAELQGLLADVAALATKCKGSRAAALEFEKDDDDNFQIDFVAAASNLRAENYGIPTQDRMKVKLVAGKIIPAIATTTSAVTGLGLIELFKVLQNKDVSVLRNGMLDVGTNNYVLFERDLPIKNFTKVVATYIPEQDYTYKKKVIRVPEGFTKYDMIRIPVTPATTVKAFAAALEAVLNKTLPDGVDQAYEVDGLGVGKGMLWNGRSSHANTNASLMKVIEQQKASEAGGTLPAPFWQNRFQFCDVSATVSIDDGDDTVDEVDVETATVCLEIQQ

[3] = target: AMP-activated protein kinase, AMPK (Homo sapiens) (UniProt P54646+O43741+P54619+Q9UGJ0+Q9Y478+Q13131+Q9UGI9); assay: AMP-dependent Kinase enzyme assay. An in vitro enzyme assay that detects ADP turnover that is directly proportional to AMPK activity. This uses naive AMPK that is activated during the assay with MK-8722; type: functional; details: 30 µM
[4] = target: Sialic acid-binding Ig-like lectin 9 (Homo sapiens) (UniProt Q9Y336); assay: Hs-Siglec9 ALPHAscreen SOP 20170721; details: 10 µM
Sequence of Sialic acid-binding Ig-like lectin 9 (Homo sapiens) (Q9Y336 whole entry): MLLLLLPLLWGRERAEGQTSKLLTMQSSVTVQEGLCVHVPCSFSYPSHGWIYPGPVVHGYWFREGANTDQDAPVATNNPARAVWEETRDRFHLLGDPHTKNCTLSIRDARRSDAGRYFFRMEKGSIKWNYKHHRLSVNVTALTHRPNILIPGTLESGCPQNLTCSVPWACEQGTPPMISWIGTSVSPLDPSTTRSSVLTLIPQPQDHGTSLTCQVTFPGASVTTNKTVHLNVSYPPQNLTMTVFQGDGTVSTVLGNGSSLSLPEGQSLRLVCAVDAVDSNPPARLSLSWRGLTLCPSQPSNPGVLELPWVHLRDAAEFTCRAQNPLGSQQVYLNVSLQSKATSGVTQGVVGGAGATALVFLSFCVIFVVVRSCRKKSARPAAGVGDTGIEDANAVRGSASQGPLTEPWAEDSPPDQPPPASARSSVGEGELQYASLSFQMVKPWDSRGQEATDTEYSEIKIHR

[5] = test system: Trypanosoma cruzi; assay: Trypanosoma cruzi phosphomannomutase and mannose-1-phosphate guanylyltransferase assay; type: functional; details: 10 µM
[6] = target: T2, Arginase-2, mitochondrial (Homo sapiens) (UniProt P78540); assay: in vitro enzyme assay to detect the production of urea directly proportional to the activity of Arginase II; type: functional; details: 33.3 µM; also: in the data most compounds retested in dose-response had high values
T2 sequence (whole entry): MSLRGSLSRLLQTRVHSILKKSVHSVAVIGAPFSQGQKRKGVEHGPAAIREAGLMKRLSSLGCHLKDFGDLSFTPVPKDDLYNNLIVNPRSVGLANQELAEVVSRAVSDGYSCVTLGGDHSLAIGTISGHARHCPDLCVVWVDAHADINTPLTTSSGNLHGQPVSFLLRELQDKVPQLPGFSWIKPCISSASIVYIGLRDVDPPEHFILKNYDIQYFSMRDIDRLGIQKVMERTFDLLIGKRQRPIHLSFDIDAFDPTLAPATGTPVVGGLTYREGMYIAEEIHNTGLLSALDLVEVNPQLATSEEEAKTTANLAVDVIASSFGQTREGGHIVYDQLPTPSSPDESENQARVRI

[7] = target: T3, Proteasome subunit beta (Trypanosoma cruzi) (UniProt O96673); assay: Trypanosoma cruzi proteasome chymotrypsin-like activity (TcProtChymo) assay.; also: in the data most compounds retested in dose-response had high values; type: functional; details: 9.37 µM
T3 sequence (whole entry): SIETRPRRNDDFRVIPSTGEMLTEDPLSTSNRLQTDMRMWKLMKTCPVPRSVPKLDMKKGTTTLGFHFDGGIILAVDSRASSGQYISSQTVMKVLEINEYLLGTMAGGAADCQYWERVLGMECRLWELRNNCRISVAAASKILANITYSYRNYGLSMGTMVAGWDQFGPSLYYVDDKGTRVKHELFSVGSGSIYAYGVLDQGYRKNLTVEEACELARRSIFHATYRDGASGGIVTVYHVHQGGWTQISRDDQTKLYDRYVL

[8] = species on record: Homo sapiens; assay: To identify inhibition of the IFN signalling (Jak-Stat) pathway via expression of an eGFP reporter gene under the control of an IFN-stimulated response element (ISRE) containing MxA promoter.; type: functional; details: 30 µM
[9] = target: T4, Tyrosyl-tRNA synthetase, putative (Trypanosoma cruzi (strain CL Brener)) (UniProt Q4DSP6); assay: Trypanosoma cruzi tyrosyl tRNA synthetase (TcYRS) _High Tyrosine SOP; type: functional; details: 30 µM; also: in the data most compounds retested in dose-response had high values
T4 sequence (whole entry): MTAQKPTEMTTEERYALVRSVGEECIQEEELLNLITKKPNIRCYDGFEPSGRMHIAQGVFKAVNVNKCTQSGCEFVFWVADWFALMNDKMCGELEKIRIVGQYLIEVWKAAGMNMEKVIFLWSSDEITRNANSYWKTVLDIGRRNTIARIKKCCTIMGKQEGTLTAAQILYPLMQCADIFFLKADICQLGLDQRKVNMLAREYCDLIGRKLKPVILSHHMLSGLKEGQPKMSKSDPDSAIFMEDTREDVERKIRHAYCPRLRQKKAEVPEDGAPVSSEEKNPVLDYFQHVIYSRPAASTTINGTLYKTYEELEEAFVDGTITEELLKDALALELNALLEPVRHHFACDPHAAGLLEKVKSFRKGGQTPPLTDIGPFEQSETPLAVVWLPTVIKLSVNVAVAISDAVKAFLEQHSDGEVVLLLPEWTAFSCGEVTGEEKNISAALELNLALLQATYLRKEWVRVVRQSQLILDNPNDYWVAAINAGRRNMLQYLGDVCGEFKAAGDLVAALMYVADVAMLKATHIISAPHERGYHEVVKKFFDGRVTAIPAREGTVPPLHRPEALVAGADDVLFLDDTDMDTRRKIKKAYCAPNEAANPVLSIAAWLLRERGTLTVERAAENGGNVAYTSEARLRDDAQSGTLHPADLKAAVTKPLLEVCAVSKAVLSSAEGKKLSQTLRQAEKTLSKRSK

[10] = target: T4, Tyrosyl-tRNA synthetase, putative (Trypanosoma cruzi (strain CL Brener)); assay: Trypanosoma cruzi tyrosyl tRNA synthetase (TcYRS) SOP; type: functional; details: 30 µM
[11] = target: Chromo domain-containing protein 1 (Saccharomyces cerevisiae (strain ATCC 204508 / S288c) (Baker's yeast)) (UniProt P32657); assay: ScCHD-1 Enzyme Inhibition Assay; type: functional; details: 30 µM; also: in the data most compounds retested in dose-response had high values
Sequence of Chromo domain-containing protein 1 (Saccharomyces cerevisiae (strain ATCC 204508 / S288c) (Baker's yeast)) (P32657 whole entry, the tested form may be a part): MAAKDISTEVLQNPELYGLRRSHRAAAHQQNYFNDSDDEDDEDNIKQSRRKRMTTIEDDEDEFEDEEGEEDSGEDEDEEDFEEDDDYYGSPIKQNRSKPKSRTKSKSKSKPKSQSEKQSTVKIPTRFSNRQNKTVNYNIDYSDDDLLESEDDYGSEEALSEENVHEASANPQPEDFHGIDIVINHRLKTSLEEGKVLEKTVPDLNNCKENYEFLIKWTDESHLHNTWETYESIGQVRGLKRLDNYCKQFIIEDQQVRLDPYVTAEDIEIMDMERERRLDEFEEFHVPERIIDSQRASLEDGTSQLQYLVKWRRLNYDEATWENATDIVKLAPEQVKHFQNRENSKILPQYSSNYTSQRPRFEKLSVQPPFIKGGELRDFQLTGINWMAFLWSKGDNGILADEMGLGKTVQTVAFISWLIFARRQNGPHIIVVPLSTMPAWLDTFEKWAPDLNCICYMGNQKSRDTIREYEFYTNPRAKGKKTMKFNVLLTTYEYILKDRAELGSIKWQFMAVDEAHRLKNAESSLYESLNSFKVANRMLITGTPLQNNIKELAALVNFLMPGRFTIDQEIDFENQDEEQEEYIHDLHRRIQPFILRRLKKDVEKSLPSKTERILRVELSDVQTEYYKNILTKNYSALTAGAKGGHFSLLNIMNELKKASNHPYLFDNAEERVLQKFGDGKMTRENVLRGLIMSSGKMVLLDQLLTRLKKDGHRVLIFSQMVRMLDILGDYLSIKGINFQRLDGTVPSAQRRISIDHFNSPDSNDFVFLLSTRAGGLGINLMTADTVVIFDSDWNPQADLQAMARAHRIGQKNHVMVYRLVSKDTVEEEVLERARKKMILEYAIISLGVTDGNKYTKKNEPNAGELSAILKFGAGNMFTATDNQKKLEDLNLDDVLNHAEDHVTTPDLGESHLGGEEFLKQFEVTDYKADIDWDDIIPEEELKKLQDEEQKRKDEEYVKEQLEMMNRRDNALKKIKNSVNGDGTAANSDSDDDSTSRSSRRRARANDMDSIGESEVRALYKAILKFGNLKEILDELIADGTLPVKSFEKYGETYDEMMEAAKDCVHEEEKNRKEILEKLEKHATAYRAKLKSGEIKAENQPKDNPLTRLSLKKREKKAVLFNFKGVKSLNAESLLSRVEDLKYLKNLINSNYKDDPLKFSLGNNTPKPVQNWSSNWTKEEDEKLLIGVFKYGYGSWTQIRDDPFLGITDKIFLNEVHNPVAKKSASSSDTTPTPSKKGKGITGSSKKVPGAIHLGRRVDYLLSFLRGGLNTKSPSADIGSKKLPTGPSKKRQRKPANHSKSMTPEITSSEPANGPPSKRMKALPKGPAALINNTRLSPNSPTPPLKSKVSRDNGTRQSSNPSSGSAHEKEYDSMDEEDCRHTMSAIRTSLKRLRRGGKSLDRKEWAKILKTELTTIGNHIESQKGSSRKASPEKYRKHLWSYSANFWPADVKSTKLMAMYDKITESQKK

Row | SMILES | Percent Effect [1] [%] | Percent Effect [2] [%] | Percent Effect [3] [%] | Percent Effect [4] [%] | Percent Effect [5] [%] | Percent Effect [6] [%] | Percent Effect [7] [%] | Percent Effect [8] [%] | Percent Effect [9] [%] | Percent Effect [10] [%] | Percent Effect [11] [%]
1 | CCc1nc(C2CCCN2Cc2nc3ccccc3o2)no1 (stereo unspecified) | -0.183 | 2.6 | 6.37 | 9.09 | 1.67 | 2.74 | 2.67 | -1.25 | -2.86 | 0 | 2.53
2 | O=C(c1cccc(N2CCCC2=O)c1)N1CCCC(n2cncn2)C1 (stereo unspecified) | -5.98 | 13.5 | -31.2 | 2.17 | -1.6 | -1.6 | -0.18 | 7.08 | 8.37 | 13.6 | -5.4
3 | CS(=O)(=O)c1ccccc1C(=O)NCC1Cc2ccccc2O1 (stereo unspecified) | -1.96 | 11 | -2.95 | 0.634 | -4.31 | 0.455 | 19 | 20.8 | 4.3 | 7.5 | -5.76
4 | CSc1cccc(CNC(=O)C2CC(=O)N(CCN(C)C)C2)c1 (stereo unspecified) | 0.794 | 5.33 | -10.1 | 4.4 | -2.82 | 1.56 | 15.7 | 9.77 | 4.92 | 13.6 | -3.47
5 | Cc1c(C)n(Cc2ccncc2)c2nc3c(c(N)c12)CCCCC3 | -2.06 | 6.67 | 9.29 | 1.27 | 9.43 | -1.94 | 15.3 | 43.7 | 3.17 | 12.8 | -10.9
6 | O=C(Cc1ccccc1)N1CCC2(CC(=O)N(c3cccc(F)c3)C2)C1 (stereo unspecified) | -5.5 | 2.7 | -5.09 | -3.6 | -1.86 | 1.74 | 6.09 | -6.6 | 3.23 | 3.7 | 2.85
7 | Cc1nn(C)c2c(N3CCN(C(=O)NC4CCCCC4)CC3)ncnc12 | -1.64 | 9.33 | -2.22 | -3.41 | -5.5 | 0.528 | 11.7 | 0.346 | 2.12 | 5.13 | -10.1
8 | Cc1cc(C(=O)N2CCc3nnc(N(C)C)cc3C2)c(C)n1C1CC1 | -2.94 | 3.8 | -0.0334 | 0.611 | -0.513 | 4.52 | 16.1 | 14 | 8.33 | 10.1 | -3.64
9 | CCn1ncc2c1CCCC2NCc1cccc2c1OCCO2 (stereo unspecified) | -2.98 | -6.33 | 6.39 | -0.488 | -0.718 | 4.09 | 0 | 12.6 | 0 | 2.53 | -17.9
10 | Fc1cccnc1OC[C@@]12CCO[C@@H]1CCN(CC1CCOCC1)C2 | -3.83 | 8.11 | -6.9 | 22.7 | 4.01 | -0.744 | 14.3 | 12.2 | 6.45 | 13.6 | -9.09
11 | CC(C)OCCC(=O)N(C)CCCc1cc(-c2ccccc2)no1 | 2.05 | 18.9 | 5.99 | -0.12 | -8.08 | -1.66 | 13.3 | 22 | -1.98 | 3.66 | -5.36
